The entries come from a sample that favours hits as a whole.
IDE exosite inh: exo-site inhibitors of human IDE, primary screen, biochemical, fluorescence anisotropy, probe displacement; Insulin-degrading enzyme (Homo sapiens), P14735; purified IDE, FL-6b probe fluorescence polarization; stronger effect = lower value; z-score at 20 µM; 17,000 compounds, 6.3% hits; AID 1259349, 2017;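 active = z-score of -3 or lower, meaning strong loss of probe binding signal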;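 note: His-tagged human IDE residues 42-1019 made in E. coli with 30 nM FL-6b probe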
Target sequence (P14735 42-1019 limits assumed): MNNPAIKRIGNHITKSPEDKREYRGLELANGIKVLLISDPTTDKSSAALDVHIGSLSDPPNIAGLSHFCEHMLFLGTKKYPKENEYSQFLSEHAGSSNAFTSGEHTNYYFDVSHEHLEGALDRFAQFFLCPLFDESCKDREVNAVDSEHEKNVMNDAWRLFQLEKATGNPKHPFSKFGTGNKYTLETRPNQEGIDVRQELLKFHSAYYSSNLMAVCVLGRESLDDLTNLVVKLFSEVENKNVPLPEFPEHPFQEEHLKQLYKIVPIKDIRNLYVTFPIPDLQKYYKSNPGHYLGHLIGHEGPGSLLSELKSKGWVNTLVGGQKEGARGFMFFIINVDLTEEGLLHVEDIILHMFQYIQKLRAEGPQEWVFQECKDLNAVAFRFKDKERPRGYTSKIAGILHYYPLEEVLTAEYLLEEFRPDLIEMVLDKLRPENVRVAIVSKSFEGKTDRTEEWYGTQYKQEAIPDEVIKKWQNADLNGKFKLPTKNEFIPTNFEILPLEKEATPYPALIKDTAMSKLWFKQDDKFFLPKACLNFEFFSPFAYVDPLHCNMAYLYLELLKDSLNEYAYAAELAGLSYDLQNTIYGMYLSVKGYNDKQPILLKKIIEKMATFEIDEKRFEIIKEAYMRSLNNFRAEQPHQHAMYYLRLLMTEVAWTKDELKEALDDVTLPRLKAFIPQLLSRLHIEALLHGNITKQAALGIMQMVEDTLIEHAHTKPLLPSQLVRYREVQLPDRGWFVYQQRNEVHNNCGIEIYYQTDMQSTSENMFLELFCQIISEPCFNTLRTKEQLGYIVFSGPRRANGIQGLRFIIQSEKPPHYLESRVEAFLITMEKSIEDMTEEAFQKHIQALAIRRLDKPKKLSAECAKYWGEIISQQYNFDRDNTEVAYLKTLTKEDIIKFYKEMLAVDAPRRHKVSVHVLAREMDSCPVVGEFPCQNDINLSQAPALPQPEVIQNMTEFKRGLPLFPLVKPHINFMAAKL
Active calls of the source: *; ! = a repeat was not active.

SMILES | IDE exosite inh
C[C@H]1CN([C@@H](C)CO)C(=O)c2cc(NC(=O)C3CCCCC3)ccc2O[C@@H]1CN(C)Cc1ccc2c(c1)OCO2 | 0.247
COc1ccc(-c2ccc([C@@H]3[C@H]4CN(C(=O)C5CC5)CC(=O)N4[C@H]3CO)cc2)cc1 | -2.39
C[C@H]1CC=CC[C@H](c2ccccc2)NC(=O)[C@H](C)N(C)C(=O)c2ccccc2O1 (mixture of isomers) | 1.45
Cc1ccccc1-c1ccc([C@@H]2[C@@H](CO)N3CCCCN(C(=O)c4cccnc4)C[C@@H]23)cc1 | -7.98*
O=C(Nc1ccc(F)cc1)N1CC(=O)N2[C@H](CO)[C@H](c3ccc(-c4ccccc4)cc3)[C@@H]2C1 | 1.54
COc1ccc(C[C@@H]2CCn3nncc3COC[C@H](c3ccccc3)NC2=O)cc1 | -0.977
CO[C@H]1CN(C)C(=O)c2cc(NS(C)(=O)=O)ccc2OC[C@H](C)N(Cc2cncnc2)C[C@@H]1C | -0.649
C/C=C/c1ccc([C@H]2[C@@H](CO)N3C(=O)CN(C(=O)Nc4cccc(OC)c4)C[C@@H]23)cc1 | -0.807
COc1ccccc1CNC(=O)C[C@@H]1C=C[C@@H](NC(=O)CC2CC2)[C@@H](CO)O1 | -0.39
O=S(=O)(c1cccc(F)c1)N1CC[C@@H]2[C@H]1c1cc(Br)ccc1N[C@@H]2CO | 0.882
O=C(C1CCOCC1)N1CC(=O)N2[C@H](C1)[C@H](c1ccc(/C=C/c3ccccc3)cc1)[C@@H]2CO | -3.26*
CO[C@@H]1CN(C)C(=O)c2ccc(NC(=O)c3cc(C)on3)cc2OC[C@@H](C)NC[C@@H]1C | -1.27
COc1ccc(C#Cc2ccc([C@H]3[C@H](CO)N4C(=O)CN(C(=O)c5ccncc5)C[C@@H]34)cc2)cc1 | 1.44
O=C(C[C@@H]1C=C[C@@H](NC(=O)C2CCC2)[C@H](CO)O1)NC1CCCCC1 | -0.13
CN1C(=O)c2cc(NC(=O)c3cccc(F)c3)ccc2OC[C@H]2O[C@H](CC(=O)NCC3CCCCC3)CC[C@H]21 | -3.23*!
O=C(CN1CCOCC1)N1CCCCN2[C@@H](CO)[C@@H](c3ccc(C#Cc4ccccc4F)cc3)[C@@H]2C1 | -4.63*
CC(C)NC(=O)N1CC(=O)N2[C@H](CO)[C@H](c3ccc(/C=C/c4ccccc4)cc3)[C@@H]2C1 | -2.1
N#C[C@H]1[C@@H](c2ccccc2)[C@@H](CO)N1S(=O)(=O)c1ccc(F)cc1 | 5.04
O=C(c1cccc(F)c1)N1CC2(C1)[C@@H](c1ccccc1)[C@@H](CO)N2C(=O)C1CCCCC1 | -2.77
CO[C@H]1CN(C)C(=O)c2cc(NC(=O)Nc3ccccc3F)ccc2OC[C@H](C)N(CCC(F)(F)F)C[C@@H]1C | 0.177
O=C(c1ccncc1)N1CC2(C1)[C@@H](c1ccccc1)[C@@H](CO)N2CC1CC1 | -0.475
COCC(=O)NC[C@@H]1N[C@@H](CO)[C@H]1c1ccc(-c2ccccc2F)cc1 | -3.81*
COc1ccccc1C#Cc1ccc([C@@H]2[C@H](CO)N3CCCCN(S(C)(=O)=O)C[C@@H]23)cc1 | -17.7*
CCS(=O)(=O)N1CCCCN2[C@H](CO)[C@@H](c3ccc(-c4ccccc4C)cc3)[C@H]2C1 | -1.66
O=C(C1CC1)N1CC(=O)N2[C@H](CO)[C@@H](c3ccc(C#Cc4cccc(F)c4)cc3)[C@H]2C1 | -3.06*
SMILES | IDE exosite inh
O=C(NC[C@H]1N[C@H](CO)[C@@H]1c1ccc(-c2ccccc2)cc1)C1CCC1 | -3.51*
CN(C)CC(=O)N1[C@H](C#N)[C@H](c2ccccc2-c2ccc(C(=O)N(C)C)cc2)[C@@H]1CO | 0.349
CCS(=O)(=O)Nc1ccc2c(c1)C(=O)N(C)[C@H]1CC[C@@H](CC(=O)N[C@@H]3CCN(Cc4ccccc4)C3)O[C@@H]1CO2 | 0.771
O=C(c1cnccn1)N1CC(=O)N2[C@@H](CO)[C@H](c3ccc(-c4ccc(F)cc4)cc3)[C@@H]2C1 | 1.29
COc1ccc(C#Cc2ccc([C@@H]3[C@@H](CO)N4CCCCN(C)C[C@@H]34)cc2)cc1 | 0.0789
COCC(=O)N1[C@H](CO)[C@H](c2ccccc2)[C@@H]1C#N | 2.43
CC(=O)N1CCCCN2[C@H](C1)[C@@H](c1ccc(Br)cc1)[C@@H]2CO | 2.82
CCCNC(=O)N1C[C@@H]2N[C@H](C1)C2c1ccc(-c2ccc(F)cc2)cc1 (some centres undefined) | 2.21
COc1cccc(C#Cc2ccc([C@@H]3[C@@H](CO)N4C(=O)CN(C(=O)c5ccncc5)C[C@@H]34)cc2)c1 | -3.24*
O=C(Nc1cc(F)ccc1F)N1CC(=O)N2[C@@H](CO)[C@H](c3ccc(-c4cccc(F)c4)cc3)[C@@H]2C1 | 1.15
O=C(C[C@@H]1CC[C@@H]2[C@H](COC[C@@H](O)CN2C(=O)c2cnccn2)O1)N1CCN(c2ccccc2)CC1 | 2.07
N#C[C@@H]1[C@@H](c2ccccc2-c2cccc(F)c2)[C@H](CO)N1C(=O)C1CCC1 | 2.57
Cc1ccc(OC(=O)N(C)C[C@@H]2OCc3ccccc3-c3ccccc3C(=O)N([C@H](C)CO)C[C@@H]2C)cc1 | -0.508
O=C(Nc1cc(F)ccc1F)N1CC(=O)N2[C@@H](CO)[C@H](c3ccc(/C=C/c4ccccc4)cc3)[C@@H]2C1 | -1.11
CN(C)C(=O)c1cccc(-c2ccc([C@H]3[C@H](CO)N4C(=O)CN(C(=O)CC5CC5)C[C@@H]34)cc2)c1 | 2.15
CCC(=O)NC[C@H]1[C@H](c2ccccc2)[C@@H](CO)N1C(=O)C1CC1 | 1.23
Cc1cccc(-c2ccc([C@@H]3[C@@H](CO)N4CCCCN(CCC(F)(F)F)C[C@@H]34)cc2)c1 | -0.683
C/C=C/c1ccc([C@@H]2[C@H](CO)N3C(=O)CN(C(=O)Nc4ccccc4F)C[C@@H]23)cc1 | 3.14
CC(C)CC#Cc1ccc([C@H]2[C@@H](CO)N3C(=O)CN(S(C)(=O)=O)C[C@H]23)cc1 | 3.53
Cc1ccccc1-c1ccc([C@@H]2[C@H](CO)N3CCCCN(S(C)(=O)=O)C[C@@H]23)cc1 | -10.3*
O=C(C[C@H]1C=C[C@@H](NC(=O)c2ccncc2)[C@H](CO)O1)NCC1CC1 | 0.147
O=C1CN(Cc2ccccc2)C[C@@H]2[C@H](c3ccc(-c4ccccc4)cc3)[C@H](CO)N12 | -1
CCC(=O)N1CC(=O)N2[C@H](C1)[C@H](c1ccc(C#Cc3cccc(OC)c3)cc1)[C@@H]2CO | -9.23*
CCCNC(=O)N1[C@@H](CO)[C@@H](c2ccc(-c3ccccc3)cc2)[C@@H]1CNC(C)=O | 0.866
Cc1ccccc1-c1ccc([C@@H]2[C@H]3CN(S(C)(=O)=O)CC(=O)N3[C@H]2CO)cc1 | -5.1*
CCc1cnc(N2[C@@H](C#N)[C@H](c3ccc(C#CCC4CCCC4)cc3)[C@@H]2CO)s1 | 1.78
Cc1cccc(-c2ccc([C@H]3[C@H](CO)N4CCCCN(CCC(F)(F)F)C[C@@H]34)cc2)c1 | -0.213
COc1ccc(-c2ccc([C@@H]3[C@H](CO)N4C(=O)CN(C(=O)NC(C)C)C[C@@H]34)cc2)cc1 | -0.3
COc1ccc(C#Cc2ccc([C@@H]3[C@@H](CO)N4C(=O)CN(C(=O)c5ccccc5)C[C@@H]34)cc2)cc1 | 3.14
O=S(=O)(Cc1ccccc1)N1CCCCN2[C@H](CO)[C@H](c3ccc(-c4ccccc4)cc3)[C@@H]2C1 | 1.42

Assay outcomes deposited in PubChem BioAssay by Broad Institute.
